{
  "source": "ChEMBL document CHEMBL2218924",
  "about": "“A broad activity screen in support of a chemogenomic map for kinase signalling research and drug discovery” (Biochem J, 2013)",
  "data": [
    {"biological_target": "Ephrin type-A receptor 4 (Homo sapiens) (UniProt P54764)", "sequence (P54764 whole entry)": "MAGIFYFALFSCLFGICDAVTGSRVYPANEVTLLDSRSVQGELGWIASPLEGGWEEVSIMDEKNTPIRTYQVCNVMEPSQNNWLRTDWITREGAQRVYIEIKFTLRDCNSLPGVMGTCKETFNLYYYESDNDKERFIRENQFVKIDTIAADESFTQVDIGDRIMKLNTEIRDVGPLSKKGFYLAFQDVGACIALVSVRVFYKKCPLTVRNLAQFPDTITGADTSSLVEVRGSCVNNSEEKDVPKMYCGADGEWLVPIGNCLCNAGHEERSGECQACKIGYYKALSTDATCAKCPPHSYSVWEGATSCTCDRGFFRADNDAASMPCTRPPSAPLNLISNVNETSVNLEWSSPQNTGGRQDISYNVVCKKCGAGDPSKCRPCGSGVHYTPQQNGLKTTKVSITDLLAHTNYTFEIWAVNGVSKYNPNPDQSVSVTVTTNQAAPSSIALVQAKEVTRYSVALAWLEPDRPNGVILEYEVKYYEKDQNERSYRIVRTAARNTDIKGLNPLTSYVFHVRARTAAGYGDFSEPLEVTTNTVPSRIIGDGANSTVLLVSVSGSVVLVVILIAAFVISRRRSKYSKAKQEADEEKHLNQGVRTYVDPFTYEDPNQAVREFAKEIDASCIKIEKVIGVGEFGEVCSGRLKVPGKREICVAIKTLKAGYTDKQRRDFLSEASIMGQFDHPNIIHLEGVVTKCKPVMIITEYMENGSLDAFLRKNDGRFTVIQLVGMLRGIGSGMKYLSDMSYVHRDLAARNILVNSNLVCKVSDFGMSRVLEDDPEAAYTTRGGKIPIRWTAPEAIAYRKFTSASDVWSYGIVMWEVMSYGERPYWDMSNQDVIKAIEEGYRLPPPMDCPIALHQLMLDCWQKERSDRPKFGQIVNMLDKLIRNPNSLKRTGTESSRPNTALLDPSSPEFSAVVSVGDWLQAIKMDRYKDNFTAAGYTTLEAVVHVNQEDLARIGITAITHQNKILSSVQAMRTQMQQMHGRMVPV", "conditions": "at 1 µM", "units": {"residual activity": "%"}, "values": [
      {"compound": "COc1ccc2c(c1)c(C1=C(c3c[nH]c4ccccc34)C(=O)NC1=O)cn2CCCN(C)C", "residual activity": 115},
      {"compound": "CSc1nc(-c2ccc(F)cc2)c(-c2ccnc(NC(C)c3ccccc3)c2)[nH]1", "note": "(configuration not stated)", "residual activity": 102},
      {"compound": "Nc1ncnc2c1c(-c1ccc(Oc3ccccc3)cc1)cn2C1CCCC1", "residual activity": 112},
      {"compound": "COc1cc2nccc(Oc3ccc(NC(=O)Nc4cc(C)on4)c(Cl)c3)c2cc1OC", "residual activity": 26},
      {"compound": "CC(C)c1nn(-c2c(Cl)cccc2Cl)c2nc(Cc3ccc(OCCO)cc3)[nH]c(=O)c12", "residual activity": 121},
      {"compound": "COc1cc2ncnc(Nc3cccc(Cl)c3)c2cc1OC", "residual activity": 103},
      {"compound": "O=C1NC(=O)c2c1c1c3ccccc3[nH]c1n1cncc21", "residual activity": 98},
      {"compound": "CCCCc1c(-c2ccc(OC)cc2)[nH]c2nccnc12", "residual activity": 108},
      {"compound": "CCCC(=O)Oc1ccc2[nH]c(C(=O)c3cc4ccccc4[nH]3)cc2c1", "residual activity": 105},
      {"compound": "CC(C)(C)n1nc(Cc2cccc3ccccc23)c2c(N)ncnc21", "residual activity": 47},
      {"compound": "O=C(CCCc1ccc(-c2ccccc2F)cc1)Nc1ccc(O)cc1", "residual activity": 108},
      {"compound": "Nc1ncnc2[nH]nc(Nc3ccc(F)cc3)c12", "residual activity": 111},
      {"compound": "NC(=O)Nc1sc(-c2ccc(F)cc2)cc1C(N)=O", "residual activity": 93},
      {"compound": "O=C1Nc2ccc(Cl)cc2/C1=C/c1cc(Cl)c(O)c(Cl)c1", "residual activity": 99}
    ]},
    {"biological_target": "Ephrin type-A receptor 4 (Homo sapiens) (UniProt P54764)", "conditions": "at 10 µM", "units": {"residual activity": "%"}, "values": [
      {"compound": "COc1ccc2c(c1)c(C1=C(c3c[nH]c4ccccc34)C(=O)NC1=O)cn2CCCN(C)C", "residual activity": 73},
      {"compound": "O=c1cc(N2CCOCC2)oc2c1ccc1ccccc12", "residual activity": 103},
      {"compound": "CSc1nc(-c2ccc(F)cc2)c(-c2ccnc(NC(C)c3ccccc3)c2)[nH]1", "note": "(configuration not stated)", "residual activity": 91},
      {"compound": "CC(C)[C@H](CO)Nc1nc(Nc2cc(N)cc(Cl)c2)c2ncn(C(C)C)c2n1", "residual activity": 63},
      {"compound": "Nc1ncnc2c1c(-c1ccc(Oc3ccccc3)cc1)cn2C1CCCC1", "residual activity": 79},
      {"compound": "COc1cc2nccc(Oc3ccc(NC(=O)Nc4cc(C)on4)c(Cl)c3)c2cc1OC", "residual activity": 3},
      {"compound": "COc1cc2ncnc(Nc3cccc(Cl)c3)c2cc1OC", "residual activity": 57},
      {"compound": "O=C1NC(=O)c2c1c1c3ccccc3[nH]c1n1cncc21", "residual activity": 94},
      {"compound": "CCCCc1c(-c2ccc(OC)cc2)[nH]c2nccnc12", "residual activity": 105},
      {"compound": "CCCC(=O)Oc1ccc2[nH]c(C(=O)c3cc4ccccc4[nH]3)cc2c1", "residual activity": 91},
      {"compound": "CC(C)(C)n1nc(Cc2cccc3ccccc23)c2c(N)ncnc21", "residual activity": 5},
      {"compound": "O=C(CCCc1ccc(-c2ccccc2F)cc1)Nc1ccc(O)cc1", "residual activity": 96},
      {"compound": "Nc1ncnc2[nH]nc(Nc3ccc(F)cc3)c12", "residual activity": 77},
      {"compound": "Nc1ncnc2c1cnn2-c1ccccc1", "residual activity": 97},
      {"compound": "CN(C)S(=O)(=O)c1ccc2c(c1)/C(=C/c1cc3c([nH]1)CCCC3)C(=O)N2", "residual activity": 92},
      {"compound": "NC(=O)Nc1sc(-c2ccc(F)cc2)cc1C(N)=O", "residual activity": 43},
      {"compound": "O=C1Nc2ccc(Cl)cc2/C1=C/c1cc(Cl)c(O)c(Cl)c1", "residual activity": 90}
    ]},
    {"biological_target": "Ephrin type-A receptor 5 (Homo sapiens) (UniProt P54756)", "sequence (P54756 whole entry)": "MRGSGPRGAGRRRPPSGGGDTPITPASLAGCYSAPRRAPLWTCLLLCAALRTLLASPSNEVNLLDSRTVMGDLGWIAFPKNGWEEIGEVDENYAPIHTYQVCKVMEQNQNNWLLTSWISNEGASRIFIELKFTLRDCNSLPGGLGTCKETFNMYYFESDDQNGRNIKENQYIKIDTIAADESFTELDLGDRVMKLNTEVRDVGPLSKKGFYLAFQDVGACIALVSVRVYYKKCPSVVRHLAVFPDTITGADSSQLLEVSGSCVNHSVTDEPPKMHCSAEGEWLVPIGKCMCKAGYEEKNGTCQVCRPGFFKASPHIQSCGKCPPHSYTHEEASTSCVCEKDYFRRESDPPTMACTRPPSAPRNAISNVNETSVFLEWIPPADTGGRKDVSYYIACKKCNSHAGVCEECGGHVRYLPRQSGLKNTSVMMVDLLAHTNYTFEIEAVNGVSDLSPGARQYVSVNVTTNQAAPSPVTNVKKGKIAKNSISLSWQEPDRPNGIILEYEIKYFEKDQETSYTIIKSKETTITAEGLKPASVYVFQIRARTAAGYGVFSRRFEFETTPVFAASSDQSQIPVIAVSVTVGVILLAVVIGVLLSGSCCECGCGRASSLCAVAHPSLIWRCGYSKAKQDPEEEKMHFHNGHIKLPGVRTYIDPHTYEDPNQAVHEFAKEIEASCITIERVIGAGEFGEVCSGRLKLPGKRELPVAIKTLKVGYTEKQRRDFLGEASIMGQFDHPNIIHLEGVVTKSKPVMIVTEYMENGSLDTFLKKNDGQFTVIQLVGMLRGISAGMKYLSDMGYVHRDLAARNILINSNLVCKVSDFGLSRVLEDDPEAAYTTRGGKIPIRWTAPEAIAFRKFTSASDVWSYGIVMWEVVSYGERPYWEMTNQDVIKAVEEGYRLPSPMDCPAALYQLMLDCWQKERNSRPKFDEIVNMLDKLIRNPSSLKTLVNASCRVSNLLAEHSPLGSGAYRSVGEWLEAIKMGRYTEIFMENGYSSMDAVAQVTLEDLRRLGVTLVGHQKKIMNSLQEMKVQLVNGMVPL", "conditions": "at 1 µM", "units": {"residual activity": "%"}, "values": [
      {"compound": "COc1cc2nccc(Oc3ccc(NC(=S)NC(=O)c4ccccc4C)cc3)c2cc1OC", "residual activity": 91},
      {"compound": "O=c1cc(N2CCOCC2)oc2c1ccc1ccccc12", "residual activity": 124},
      {"compound": "CC(C)[C@H](CO)Nc1nc(Nc2cc(N)cc(Cl)c2)c2ncn(C(C)C)c2n1", "residual activity": 86},
      {"compound": "COc1ccc(COc2ccc(Cc3cnc(N)nc3N)cc2OC)cc1", "residual activity": 111},
      {"compound": "Nc1ncnc2c1c(-c1ccc(Oc3ccccc3)cc1)cn2C1CCCC1", "residual activity": 83},
      {"compound": "COc1cc2nccc(Oc3ccc(NC(=O)Nc4cc(C)on4)c(Cl)c3)c2cc1OC", "residual activity": 2},
      {"compound": "CC(C)c1nn(-c2c(Cl)cccc2Cl)c2nc(Cc3ccc(OCCO)cc3)[nH]c(=O)c12", "residual activity": 106},
      {"compound": "COc1cc2c(cc1OC)-c1n[nH]c(Nc3cccc(F)c3)c1C2", "residual activity": 103},
      {"compound": "COc1cc2ncnc(Nc3cccc(Cl)c3)c2cc1OC", "residual activity": 77},
      {"compound": "O=C1NC(=O)c2c1c1c3ccccc3[nH]c1n1cncc21", "residual activity": 105},
      {"compound": "CCCCc1c(-c2ccc(OC)cc2)[nH]c2nccnc12", "residual activity": 100},
      {"compound": "CCCC(=O)Oc1ccc2[nH]c(C(=O)c3cc4ccccc4[nH]3)cc2c1", "residual activity": 107},
      {"compound": "CC(C)(C)n1nc(Cc2cccc3ccccc23)c2c(N)ncnc21", "residual activity": 21},
      {"compound": "O=C1C(Cl)=C(N2C(=O)CCC2=O)C(=O)c2ccccc21", "residual activity": 119},
      {"compound": "COc1ccc(-c2cnc3c(-c4ccsc4)cnn3c2)cc1", "residual activity": 95},
      {"compound": "O=C(CCCc1ccc(-c2ccccc2F)cc1)Nc1ccc(O)cc1", "residual activity": 111},
      {"compound": "Nc1ncnc2[nH]nc(Nc3ccc(F)cc3)c12", "residual activity": 82},
      {"compound": "CCCCc1c(-c2ccc(O)cc2)[nH]c2nccnc12", "residual activity": 95},
      {"compound": "NC(=O)Nc1sc(-c2ccc(F)cc2)cc1C(N)=O", "residual activity": 90}
    ]},
    {"biological_target": "Ephrin type-A receptor 5 (Homo sapiens) (UniProt P54756)", "conditions": "at 10 µM", "units": {"residual activity": "%"}, "values": [
      {"compound": "COc1cc2nccc(Oc3ccc(NC(=S)NC(=O)c4ccccc4C)cc3)c2cc1OC", "residual activity": 53},
      {"compound": "O=c1cc(N2CCOCC2)oc2c1ccc1ccccc12", "residual activity": 93},
      {"compound": "CSc1nc(-c2ccc(F)cc2)c(-c2ccnc(NC(C)c3ccccc3)c2)[nH]1", "note": "(configuration not stated)", "residual activity": 97},
      {"compound": "CC(C)[C@H](CO)Nc1nc(Nc2cc(N)cc(Cl)c2)c2ncn(C(C)C)c2n1", "residual activity": 23},
      {"compound": "Nc1ncnc2c1c(-c1ccc(Oc3ccccc3)cc1)cn2C1CCCC1", "residual activity": 38},
      {"compound": "COc1cc2nccc(Oc3ccc(NC(=O)Nc4cc(C)on4)c(Cl)c3)c2cc1OC", "residual activity": 7},
      {"compound": "CC(C)c1nn(-c2c(Cl)cccc2Cl)c2nc(Cc3ccc(OCCO)cc3)[nH]c(=O)c12", "residual activity": 106},
      {"compound": "COc1cc2c(cc1OC)-c1n[nH]c(Nc3cccc(F)c3)c1C2", "residual activity": 43},
      {"compound": "COc1cc2ncnc(Nc3cccc(Cl)c3)c2cc1OC", "residual activity": 27},
      {"compound": "O=c1cc(N2CCNCC2)oc2c(-c3ccccc3)cccc12", "residual activity": 103},
      {"compound": "O=C1NC(=O)c2c1c1c3ccccc3[nH]c1n1cncc21", "residual activity": 76},
      {"compound": "CCCCc1c(-c2ccc(OC)cc2)[nH]c2nccnc12", "residual activity": 83},
      {"compound": "Nc1n[nH]c2nc3ccccc3nc12", "residual activity": 97},
      {"compound": "CCCC(=O)Oc1ccc2[nH]c(C(=O)c3cc4ccccc4[nH]3)cc2c1", "residual activity": 99},
      {"compound": "CC(C)(C)n1nc(Cc2cccc3ccccc23)c2c(N)ncnc21", "residual activity": 5},
      {"compound": "Fc1ccc(-c2nc3n(c2-c2ccncc2)CCS3)cc1", "residual activity": 89},
      {"compound": "O=C1C(Cl)=C(N2C(=O)CCC2=O)C(=O)c2ccccc21", "residual activity": 96},
      {"compound": "O=C(CCCc1ccc(-c2ccccc2F)cc1)Nc1ccc(O)cc1", "residual activity": 106},
      {"compound": "Nc1ncnc2[nH]nc(Nc3ccc(F)cc3)c12", "residual activity": 34},
      {"compound": "Nc1ncnc2c1cnn2-c1ccccc1", "residual activity": 88},
      {"compound": "CCCCc1c(-c2ccc(O)cc2)[nH]c2nccnc12", "residual activity": 66},
      {"compound": "NC(=O)Nc1sc(-c2ccc(F)cc2)cc1C(N)=O", "residual activity": 28}
    ]}
  ]
}
